The list is not random: actives were taken first. Their share in the collection is about 2.5%.
Cruzain noTriton = inhibitors of Trypanosoma cruzi cruzain without detergent; P25779; 200,000 tested, 2.3% active; Potency, µM, for inactives: max response, negative = inhibition, actives largely listed as inhibitors; purified cruzain, Z-FR-AMC fluorescence, no detergent; AID 1476;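 note: plate controls were enzyme without inhibitor for no effect and buffer without enzyme for full effect; nearly all actives have a fitted effect of over 40% in size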
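Detergent-free condition (0.00005% Triton X-100) in acetate buffer pH 5.5 with DTT. 1.5 nM enzyme and compound were pre-mixed 15 min, then 2 uM Z-FR-AMC substrate added; reaction progress from fluorescence change between first and third reads (60 s).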
Cruzain inh Det = cruzain (T. cruzi) inhibition with detergent. P25779. purified cruzain, Z-FR-AMC fluorescence, 0.01% Triton. Potency, µM, for the others: max response, negative = inhibition, actives largely listed as inhibitors. 200,000 tested, 0.43% active;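 note: plate controls were neutral wells for no effect and buffer without enzyme for full effect; nearly all actives have a fitted effect of over 40% in size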
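Purified cruzain (1.5 nM final) was preincubated with compounds for 15 min at room temperature in 100 mM sodium acetate pH 5.5, 5 mM DTT, 0.01% Triton X-100. Reaction started with 2 uM Z-FR-AMC; AMC fluorescence change over 60 s gave activity.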
Papain inh = blocks papain protease activity, flagging nonselective cruzain hits; 410 tested, 41% active; AID 2161; shares compounds with Cruzain inh Det; Potency, µM, for the others: max response, negative = inhibition, usual class: inhibitors; purified papain, Z-FR-AMC fluorescence cleavage;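 note: 0% = no-compound wells and -100% = no-enzyme wells; nearly all actives have a fitted effect of over 35% in size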
Target sequence (P00784 whole entry, looked up): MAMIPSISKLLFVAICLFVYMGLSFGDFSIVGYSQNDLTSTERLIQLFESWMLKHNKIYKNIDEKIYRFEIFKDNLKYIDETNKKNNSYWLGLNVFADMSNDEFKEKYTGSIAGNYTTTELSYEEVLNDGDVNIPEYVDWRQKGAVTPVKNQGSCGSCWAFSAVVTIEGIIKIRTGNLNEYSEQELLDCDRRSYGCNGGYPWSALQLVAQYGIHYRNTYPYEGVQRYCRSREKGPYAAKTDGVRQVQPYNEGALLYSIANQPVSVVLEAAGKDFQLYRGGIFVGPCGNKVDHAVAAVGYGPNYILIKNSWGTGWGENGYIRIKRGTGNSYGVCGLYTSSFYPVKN
* marks the source's active call; other numbers are inactive results. Calls come from the whole dose curve; as a rule, active = well fitted curve in the direction sought with a large enough effect; inconclusive = small, poorly fitted or top-dose-only effect, or another doubt; inactive = no such curve, though single readings can be large; an effect the other way counts as inactive or inconclusive. Potency is the fitted concentration of half-maximal effect.

`O=C(CSc1nc(-c2ccccc2)nc2ccccc12)Nc1nccs1` gave Cruzain noTriton inconclusive and Cruzain inh Det -2%.
Screening COc1cccc(Cn2c(=O)n(-c3cccc(Cl)c3)c(=O)c3c4c(sc32)CN(C(C)=O)CC4)c1 returned Cruzain noTriton inconclusive and Cruzain inh Det -8%.
`O=S(=O)(c1ccc(Cl)cc1)c1nc(-c2ccccc2Br)oc1NCc1ccccc1` gave Cruzain noTriton inconclusive and Cruzain inh Det -7%.
CCOc1nc(C#N)nc(N(c2ccccc2)c2ccccc2)n1 was read as Papain inh -8%.
O=C(CSc1ncnc2c1cnn2-c1ccccc1)Nc1ccc2c(c1)OCO2 was read as Cruzain noTriton -7% and Cruzain inh Det 2%.
COCC(=O)NCCc1nc2ccccc2[nH]1 was read as Cruzain noTriton inconclusive and Cruzain inh Det -11%.
`CCOc1cc2c(cc1OCC)C(CC(=O)O)N(C(=O)Nc1ccc(Br)c(C)c1)CC2` (configuration not stated) gave Cruzain noTriton inconclusive and Cruzain inh Det -11%.
`CC[C@@H](C)[C@H](NC(=O)OC(C)(C)C)c1nnc(S(=O)(=O)Cc2cc(C)ccc2C)o1` gave Cruzain noTriton 16µM*, Cruzain inh Det 8.9µM* and Papain inh 16µM*.
Cc1nn2c(=O)cc(COc3ccc(/C=C(\C#N)C(=O)Nc4ccccc4)cc3Cl)nc2s1 was read as Cruzain noTriton -3% and Cruzain inh Det 1%.
For COc1ccccc1NC(=O)CSC1=Nc2ccccc2C2=NC(CCC(=O)NCc3ccco3)C(=O)N12 (configuration not stated) the results were Cruzain noTriton -2% and Cruzain inh Det 0%.
`Cc1ccc(S(=O)(=O)/N=C2/C=C(C3C(=O)CC(C)(C)CC3=O)C(=O)c3ccccc32)cc1` gave Cruzain noTriton -16% and Cruzain inh Det -6%.
COc1cccc(CNC(=O)c2ccc3c(c2)N(Cc2ccc(F)cc2Cl)C(=O)c2ccccc2S3)c1 was read as Cruzain noTriton 13µM*, Cruzain inh Det 1% and Papain inh 7%.
For CCOc1ccc(C2C(=O)N(C3CCCCCC3)CC(=O)N2CCc2ccccc2)cc1OC (configuration not stated) the results were Cruzain noTriton 10% and Cruzain inh Det 0%.
Screening CSCCC(NC=O)C(=O)NC(CC(C)C)C(=O)NC(Cc1ccccc1)C(=O)O (configuration not stated) returned Cruzain noTriton 5% and Cruzain inh Det 5%.
`COc1ccc(NC(=O)Cn2ccn(Cc3ccccc3)c(=O)c2=O)cc1Cl` gave Cruzain noTriton 6% and Cruzain inh Det -3%.
Cc1ccc(CNC(=O)CCc2c(C)c3ccc(O)c(C)c3oc2=O)cc1 was read as Cruzain noTriton -12% and Cruzain inh Det -4%.
`CCC(=O)N1CCc2cc(S(=O)(=O)CCC(=O)N3CCN(c4cccc(C)c4)C(C)C3)ccc21` (configuration not stated) gave Cruzain noTriton inconclusive and Cruzain inh Det -2%.
Screening Cc1cc2nc(NC3=NCN(CCN4CCOCC4)CN3)nc(C)c2cc1C returned Cruzain noTriton -6% and Cruzain inh Det -7%.
`CN(CC(=O)Nc1ccc(C#N)cc1)Cc1ccc(Cl)cc1` gave Cruzain noTriton 11% and Cruzain inh Det 0%.
Screening Cc1c(C(=O)N2CCCC2)oc2c1-c1nn(CC(=O)NC(C)c3ccccc3)cc1CC2 (configuration not stated) returned Cruzain noTriton 24% and Cruzain inh Det -3%.
Screening O=C(NC(=S)Nc1cccc(Cl)c1N1CCCC1)c1ccc(-c2cccc([N+](=O)[O-])c2)o1 returned Cruzain noTriton 3.2µM*, Cruzain inh Det -3% and Papain inh 8%.
Screening Cc1ccc(-n2c(CCC(=O)O)ccc2-c2cccs2)cc1Cl returned Cruzain noTriton 15% and Cruzain inh Det 0%.
Screening CCOC(=O)c1ccc(NC(=O)N2CC3CCCN3c3ccccc32)cc1 (configuration not stated) returned Cruzain noTriton -26% and Cruzain inh Det -8%.
For CC(=O)NCC(=O)OCC(=O)c1ccc(C)cc1 the results were Cruzain noTriton 6% and Cruzain inh Det 7%.
Screening COc1cc(-c2nc(Cn3nnc(C(=O)Nc4cccc(Cl)c4)c3C)c(C)o2)cc(OC)c1OC returned Cruzain noTriton 8% and Cruzain inh Det -3%.
`O=C(Nc1ccccc1)c1ccc(-n2nncc2-c2ccccc2)cc1` gave Papain inh 2%.
For CCC(C(=O)NC1CCCCC1)n1c(SCc2cccc(F)c2)nc2ccncc21 (configuration not stated) the results were Cruzain noTriton inconclusive, Cruzain inh Det 13µM* and Papain inh -14%.
Screening Nc1ccc2c(c1)C(=O)C(=O)c1ccccc1-2 returned Cruzain noTriton inconclusive, Cruzain inh Det 22µM* and Papain inh 16µM*.
O=P1(O)Oc2c(c(-c3ccccc3)cc3ccccc23)-c2c(-c3ccccc3)cc3ccccc3c2O1 was read as Cruzain noTriton inconclusive and Cruzain inh Det -27%.
`O=C(NCc1ccc2c(c1)OCO2)c1ccc2c(c1)N(Cc1c(F)cccc1Cl)C(=O)c1ccccc1S2` gave Cruzain noTriton 10µM*, Cruzain inh Det -2% and Papain inh -3%.

Assay outcomes (PubChem)
